Source: PubChem BioAssay AID504937 (National Center for Advancing Translational Sciences (NCATS), 2011)
About 20 (0.006%) of roughly 340,000 compounds were called active. This is one part of a sample in which actives are shown more often than they occur. Calls come from the whole dose curve; as a rule, active = well fitted inhibition curve with a large enough effect; inconclusive = small, poorly fitted or top-dose-only effect; inactive = no such curve, though single readings can be large or run the other way.

biological target: Sphingomyelin phosphodiesterase (Homo sapiens) (UniProt P17405); assay: Inhibitors of Secretory Acid Sphingomyelinase (S-ASM): qHTS; details: placental ASM, HMU-PC fluorogenic substrate, 60 min; series mostly up to 57.5 µM
Source text: Atherosclerosis is the underlying process for cardiovascular disease and thus is a major contributor to disease burden in the population. […] Thus, selective small molecule inhibitors of S-ASM should block LDL modification and reduce aortic LDL retention and may serve as new agents for the treatment of atherosclerosis. In a collaboration between National Heart, Lung, and Blood Institute and the NCGC a high-throughput amenable screen was developed to identify potent and selective small molecule inhibitors of S-ASM. This enzymatic, fluorescent screen uses an ASM enzyme preparation derived from human placenta and was tested against the NIH Molecular Libraries Small Molecule Repository (MLSMR). NIH Chemical Genomics Center [NCGC] NIH Molecular Libraries Probe Centers Network [MLPCN] MLPCN Grant: MH093173-01 Assay Submitter (PI): Alan Remaley, National Heart, Lung, and Blood Institute and Wei Zhen, NIH Chemical Genomics Center
Two microliters of ASM enzyme (1:150 dilution from stock) are dispensed in 1536-well plate. 23 nL of compound and control are pinned into assay plate using the Kalypsys pintool. The plates are then incubated for 10 minutes at ambient room temperature. Then, 2 uL of the flurogenic substrate, HMU-PC0, (9 uM final) are added to the plate. An incubation for 60 minutes takes place at 37 masculineC. After that, 4 uL of stop solution is added to raise the pH to 10 to end the kinetic reaction. Plate is read on ViewLux, with detection set at Ex = 386 (10) nm and Em = 447 (10) nm.

Chain of Sphingomyelin phosphodiesterase (Homo sapiens) (P17405 47-631 limits assumed): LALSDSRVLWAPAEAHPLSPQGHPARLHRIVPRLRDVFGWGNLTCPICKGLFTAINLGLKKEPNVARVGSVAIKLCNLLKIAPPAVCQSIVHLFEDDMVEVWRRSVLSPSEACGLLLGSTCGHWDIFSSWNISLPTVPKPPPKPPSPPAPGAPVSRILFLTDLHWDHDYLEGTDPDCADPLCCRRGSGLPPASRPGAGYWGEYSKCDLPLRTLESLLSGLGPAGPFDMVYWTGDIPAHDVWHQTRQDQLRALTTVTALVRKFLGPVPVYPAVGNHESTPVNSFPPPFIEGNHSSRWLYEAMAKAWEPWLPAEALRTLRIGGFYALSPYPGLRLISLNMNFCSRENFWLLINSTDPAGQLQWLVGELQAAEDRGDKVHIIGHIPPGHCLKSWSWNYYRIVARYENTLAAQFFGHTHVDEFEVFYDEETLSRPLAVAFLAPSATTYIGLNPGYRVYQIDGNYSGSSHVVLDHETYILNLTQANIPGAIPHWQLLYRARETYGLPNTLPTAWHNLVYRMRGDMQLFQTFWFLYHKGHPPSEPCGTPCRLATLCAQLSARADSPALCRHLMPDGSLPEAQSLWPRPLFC

Potency, inactive:
COc1cccc(N(C(=O)c2ccn[nH]2)C2(C(=O)Nc3c(C)cccc3C)CCCCC2)c1
Cc1ccc2nc(SCC(=O)Nc3cccc4ccccc34)nc(=O)n2c1
O=C(NC1CCCC1)C(c1ccccn1)N(C(=O)c1csnn1)C1CCCC1 (stereo not given)
CCOC(=O)C1CCN(C(=O)C2CCN(S(=O)(=O)CC)CC2)CC1
COC(=O)c1ccccc1NC(=O)CSc1nc2c(c(=O)[nH]1)CCC2
CSCCC(=O)N1CCCC(CNC(=O)c2ccccc2Cl)C1 (stereo not given)
O=C(NCc1ccncc1)C1CCCN(S(=O)(=O)c2ccc(Br)cc2)C1 (stereo not given)
CSc1nnc(-c2ccc(C(F)(F)F)cn2)o1
CSCCC(NS(=O)(=O)c1ccc2c(c1)oc(=O)n2C)C(=O)NC1CCCc2ccccc21 (stereo not given)
CCCn1nnc(NC(=O)COc2ccc(CC)cc2)n1
O=C(NCc1cccs1)C(=O)NCC1OCCCN1S(=O)(=O)c1ccc(F)cc1 (stereo not given)
O=C1N[C@H](Cc2c[nH]c3ccccc23)COC(=O)[C@H](Cc2ccc(F)cc2)C/C=C\C[C@H]1CC(=O)N(CCO)Cc1ccccc1
CCOC(=O)C1=CN(Cc2ccc(Br)cc2)S(=O)(=O)N(C)C1C (stereo not given)
Cc1cc(C)n(-c2nnc(C)n2NC(=O)c2cccc(Cl)c2)n1
CCOC(=O)C1(Cc2cccc(OC)c2)CCN(Cc2csc(C(C)=O)c2)CC1
COc1cccc(N2CCN(C(=O)Nc3ccc4c(c3)NC(=O)CO4)CC2)c1
COC(=O)c1cccc(C(=O)N2CCC(CCC(=O)NCc3ccc(F)cc3)CC2)c1
O=C(OCc1cc(Cl)ccc1OC(F)F)c1cccnc1
CCC(=O)Nc1ccc(C(=O)CSc2nnc(CNc3ccc(Cl)cc3)o2)cc1OC
COc1ccccc1NC(=O)CCC(=O)N1CC(C)Oc2ccc(C)cc21 (stereo not given)
O=C(Nc1cccc(S(=O)(=O)NC2=NCCC2)c1)C1CCCCC1
O=C(O)CSCC(=O)Nc1ccc(C(F)(F)F)cc1
COC(=O)c1ccc(C2NC(=O)NC(C)=C2C(=O)N(C)C)cc1 (stereo not given)
Cc1cc(NC(=O)CSc2nc(=O)cc(N)n2-c2ccc(F)cc2)no1
S=c1[nH]nc(Nc2ccccc2)s1
O=S(=O)(c1ccc(F)cc1)N1CCN(C(=S)NCc2ccco2)CC1
COc1ccccc1C1CC(=O)n2c(nc(-c3ccccc3)c2-c2ccccc2)S1 (stereo not given)
N=C1C(=O)OCC1c1ccccc1NC(=O)CN1CCCCC1 (stereo not given)
CCc1noc(C)c1C(=O)N1CCCC(N2CCN(c3ccc(F)cc3)CC2)C1 (stereo not given)
Nc1ccccc1C(=O)NC1CCCCNC1=O (stereo not given)
COC(=O)[C@@H]1C[C@@]2(O)[C@H](O)[C@H](O)[C@H](O)C[C@H]2N1Cc1ccc(C)s1
CN(C(=O)c1cccc(NC(=O)Cc2ccc(NC(=O)C3CCN(C(=O)C4CCCCC4)CC3)cc2)c1)C1CCC1
O=S(=O)(NCCCN1CCOCC1)c1ccc(F)c(Cl)c1
COCCn1c(SCC(=O)Nc2nc(C)cs2)nnc1C(C)C
Cc1[nH]c2ccccc2c1SCC(=O)Nc1nccs1
CCc1ccc(NC(=O)C(=O)N/N=C(\C)CC(=O)NCCOC)cc1
CCCCCCNCCn1cnc2c(N)ncnc21
COc1cc(/C=C/C(=O)N2c3ccccc3Sc3ccc(C(F)(F)F)cc32)cc(OC)c1OC
COCC(=O)N(C)[C@H]1C[C@H]2c3cc(Oc4ccccc4C)ccc3CCN2C(=O)[C@H]1[C@H](C)O
COc1ccc(CN(CC(=O)NC2CCCC2)C(=O)CCC(=O)Nc2cc(C)on2)cc1
CSCCC(NC(=O)c1ccccc1)C(=O)N1CCN(Cc2ccc(Cl)cc2)CC1 (stereo not given)
CCOC(=O)C(CC)Sc1ncnc2c1nnn2-c1ccc(F)cc1 (stereo not given)
Cc1oc(C)c(C(=O)NCCCC(=O)O)c1C(=O)NCCCC(=O)O
Cc1cc(C)nc(SC2CCCCC2NS(=O)(=O)c2ccc(Cl)cc2)n1 (stereo not given)
CCOc1ccc(C(=O)N(Cc2ccc(N(C)C)cc2)C2CCS(=O)(=O)C2)cc1 (stereo not given)
Cc1ccc(S(=O)(=O)NC(=O)c2cccc(C)c2)cc1
CC(=O)N1CCc2ccc(N)cc21
CCOc1ncccc1C(=O)OCC(=O)Nc1cccc(S(=O)(=O)N2CCCCCC2)c1
Cc1cc(C)cc(NC(=O)N(C)Cc2ccccc2)c1
O=C1/C(=C/c2ccc(F)cc2)SC(=S)N1NS(=O)(=O)c1ccccc1
CC(=O)C1=C(C)NC2=C(C(=O)CC(C)(C)C2)C1C (stereo not given)
Cc1c(C)c2c(OCC(=O)N[C@@H](C(=O)O)c3ccccc3)cc3c(c2oc1=O)CCC(C)(C)O3
O=C(CSc1nnnn1-c1ccc(O)cc1)c1ccc(F)cc1
COc1cccc(-n2c(=S)sc3c(=O)n(-c4ccccc4C)c(SCC(=O)O)nc32)c1
CN(C)CCCNC(=O)c1cc(C(=O)Cc2ccc(Cl)cc2)c[nH]1
Cc1ccc2[nH]c(C)c(CCNC(=O)NC3CCCCC3)c2c1
O=C(/C=C/c1cccc([N+](=O)[O-])c1)OCC(=O)N1CCOCC1
CS(=O)(=O)N(Cc1ccccc1Cl)c1ccc(C(=O)NCc2cccnc2)cc1
COc1ccc(NC(=S)N2N=CCC2c2ccccc2)cc1 (stereo not given)
O=C(NCCCN1CCCC1=O)c1cccc(S(=O)(=O)NCc2ccccc2)c1
Cc1ccc(S(=O)(=O)NC(C)C(=O)NCc2ccc(Cl)cc2)cc1 (stereo not given)
Cc1ccc(C(=O)NCC(=O)NCc2cc(=O)n(C)c(=O)n2C)cc1
COc1ccc(C(=O)NC(=S)N2CCNC(=O)C2CC(=O)OC(C)C)cc1 (stereo not given)
COc1ccc2c(c1)C(NS(=O)(=O)OCC(Cl)(Cl)Cl)CCC2 (stereo not given)
COc1ccc(Cl)cc1C=CC=NNC(=O)c1ccncc1
NC(CSC12CC3CC(CC(C3)C1)C2)C(=O)O (stereo not given)
COC(=O)c1ccc(Nc2ncnc3sccc23)cc1
CCC1=NN(C(=O)Cc2ccc([N+](=O)[O-])cc2)C(O)(c2ccc(Br)cc2)C1 (stereo not given)
Cc1cccc(OCC(=O)OCC(=O)Nc2ccc(Cl)cn2)c1
CCOC(=O)c1cc(S(=O)(=O)NCCc2ccc(OC)c(OC)c2)cn1C
